Calls of active or inactive are those of the source. How the source made its calls: active means hit-call score of the fitted dose curve at least 0.9, where 1 is the maximum; inactive means score below 0.9.
Tests used:
[1] = ATG_M_32_CIS: Attagene CIS-FACTORIAL HepG2 Assay for M32 Transcription Factor (Internal Marker) (AID 2282949); settings: HepG2 Attagene cis-factorial M32 reporter, mRNA; actives raise or lower the signal;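 further: background control marker of the multiplexed CIS panel rather than a real target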
Method in brief: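 Using DMSO as baseline, bidirectional curve fits were applied to reporter mRNA signals. These came from transiently transfected HepG2 cells exposed for 24 h, with RNA analysed by RT-PCR, FAM primer extension, HpaI digestion and CE.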

[2] = ATG_M_06_CIS: Attagene CIS-FACTORIAL HepG2 Assay for M06 Transcription Factor (Internal Marker) (AID 2282950); settings: HepG2 Attagene CIS-FACTORIAL M06 internal marker reporter; actives raise or lower the signal
Method in brief: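 Internal background marker within multiplexed cis-reporter HepG2 system. Cells transiently transfected, dosed 24 h; reporter mRNA measured by RT-PCR, HpaI digestion and capillary electrophoresis. Bidirectional fit relative to DMSO.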

[3] = target: Hypoxia-inducible factor 1-alpha (Homo sapiens) (UniProt Q16665); experiment: ATG_HIF1a_CIS: Attagene CIS-FACTORIAL HepG2 Assay for human Hypoxia Inducible Factor 1 (HIF1A) (AID 2282951); settings: HepG2 Attagene cis-factorial HIF1a reporter transcription; actives raise or lower the signal
Chain of Hypoxia-inducible factor 1-alpha (Homo sapiens) (Q16665 whole entry, looked up): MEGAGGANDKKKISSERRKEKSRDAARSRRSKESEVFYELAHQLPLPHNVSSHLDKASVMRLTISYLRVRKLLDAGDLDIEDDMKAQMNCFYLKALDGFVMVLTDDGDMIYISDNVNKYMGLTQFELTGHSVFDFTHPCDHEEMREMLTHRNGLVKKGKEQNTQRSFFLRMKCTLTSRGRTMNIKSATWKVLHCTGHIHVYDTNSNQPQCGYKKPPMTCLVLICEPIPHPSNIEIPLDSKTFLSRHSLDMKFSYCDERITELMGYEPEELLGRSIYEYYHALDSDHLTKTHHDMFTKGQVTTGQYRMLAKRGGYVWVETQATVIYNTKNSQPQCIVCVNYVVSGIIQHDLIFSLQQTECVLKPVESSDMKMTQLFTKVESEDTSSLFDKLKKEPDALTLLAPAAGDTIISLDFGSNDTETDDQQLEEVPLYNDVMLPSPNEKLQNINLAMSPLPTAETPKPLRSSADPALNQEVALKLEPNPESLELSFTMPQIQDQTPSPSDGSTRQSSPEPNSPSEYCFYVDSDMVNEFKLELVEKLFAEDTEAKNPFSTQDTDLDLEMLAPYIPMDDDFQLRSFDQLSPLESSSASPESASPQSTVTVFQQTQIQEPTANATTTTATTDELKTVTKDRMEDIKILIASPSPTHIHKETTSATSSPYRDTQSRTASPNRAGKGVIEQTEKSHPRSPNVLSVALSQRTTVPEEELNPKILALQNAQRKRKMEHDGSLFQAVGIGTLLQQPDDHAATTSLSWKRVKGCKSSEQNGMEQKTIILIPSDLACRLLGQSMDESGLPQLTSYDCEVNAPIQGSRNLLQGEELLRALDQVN
Method in brief: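 Endogenous-TF cis reporter readout, human HepG2 cells, 24 h incubation; mRNA detected via RT-PCR and capillary electrophoresis fluorescence; DMSO-normalised bidirectional fitting.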

[4] = target: Hepatocyte nuclear factor 6 (Homo sapiens) (UniProt Q9UBC0); experiment: ATG_HNF6_CIS: Attagene CIS-FACTORIAL HepG2 Assay for human Hepatocyte Nuclear Factor 6 (HNF6) (AID 2282952); settings: HepG2 Attagene cis-factorial HNF6 reporter transcription; actives raise or lower the signal
Chain of Hepatocyte nuclear factor 6 (Homo sapiens) (Q9UBC0 whole entry, looked up): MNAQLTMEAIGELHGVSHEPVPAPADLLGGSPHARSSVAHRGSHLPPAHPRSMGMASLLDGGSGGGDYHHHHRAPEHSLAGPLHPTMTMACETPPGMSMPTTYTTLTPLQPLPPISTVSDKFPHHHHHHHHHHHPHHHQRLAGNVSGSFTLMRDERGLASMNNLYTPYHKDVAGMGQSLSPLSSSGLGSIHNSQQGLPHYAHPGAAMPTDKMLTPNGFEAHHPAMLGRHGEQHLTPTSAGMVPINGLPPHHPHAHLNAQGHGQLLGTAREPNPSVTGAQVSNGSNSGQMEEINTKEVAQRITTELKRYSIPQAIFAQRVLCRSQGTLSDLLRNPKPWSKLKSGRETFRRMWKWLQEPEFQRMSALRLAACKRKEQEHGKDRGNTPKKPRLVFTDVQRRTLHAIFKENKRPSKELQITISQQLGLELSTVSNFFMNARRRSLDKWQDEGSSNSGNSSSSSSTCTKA
Method in brief: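 Endogenous factor activity read in transiently transfected HepG2 via promoter-regulated reporter transcripts. RNA harvested 24 h post-dosing, reverse-transcribed, PCR-amplified, FAM-labelled, HpaI-digested and resolved by capillary electrophoresis; fitted in both directions against DMSO.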

[5] = ATG_MRE_CIS: Attagene CIS-FACTORIAL HepG2 Assay for human Metal Responsive Element (MRE) (AID 2282954); settings: HepG2 MRE cis-reporter transcription, Attagene multiplex; actives raise or lower the signal
Method in brief: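 RT-PCR/capillary electrophoresis readout of reporter mRNA, 24 h post-dosing, in HepG2 cells transfected with multiplexed cis-regulated reporter constructs. Gain or loss of signal fitted bidirectionally against DMSO baseline.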

[6] = ATG_PBREM_CIS: Attagene CIS-FACTORIAL HepG2 Assay for human Phenobarbital-responsive Enhancer Module (PBREM) (AID 2282955); settings: HepG2 PBREM cis-reporter, Attagene multiplexed transcription; actives raise or lower the signal
Method in brief: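 Readout: reporter mRNA, fluorescent RT-PCR fragments separated by capillary electrophoresis. System: HepG2 transiently transfected with cis-regulated reporter units. Exposure: 24 h. Analysis: bidirectional, DMSO baseline.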

[7] = ATG_PXRE_CIS: Attagene CIS-FACTORIAL HepG2 Assay for human Pregnane X Receptor Element (PXRE) (AID 2282957); settings: HepG2 Attagene CIS-FACTORIAL PXRE reporter, mRNA; actives raise or lower the signal
Method in brief: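 Reporter transcripts under endogenous PXR-responsive cis-regulation quantified from total RNA of transfected HepG2 cells 24 h post-dosing, via RT-PCR with fluorescent primer extension and capillary electrophoresis. Gain or loss of signal fitted against DMSO baseline.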

[8] = ATG_RORE_CIS: Attagene CIS-FACTORIAL HepG2 Assay for human RAR-related Orphan Receptor Element (RORE) (AID 2282959); settings: HepG2 Attagene cis-factorial RORE reporter, mRNA; actives raise or lower the signal
Method in brief: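 Measured here: transcript induction of a cis-regulated reporter in HepG2 cells transiently transfected via FuGene 6. After 24 h, RNA was processed by RT-PCR and fluorescent capillary electrophoresis; DMSO defined baseline activity.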

[9] = ATG_Sox_CIS: Attagene CIS-FACTORIAL HepG2 Assay for human SRY-box transcription factor (SOX) (AID 2282960); settings: HepG2 Attagene cis-factorial SOX reporter, mRNA; actives raise or lower the signal
Method in brief: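 Using transiently transfected HepG2 cells, reporter transcription driven by cis elements was assessed 24 h after dosing. Signal was fluorescence of capillary-separated RT-PCR products, with DMSO defining baseline activity.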

[10] = target: Transcription factor Sp1 (Homo sapiens) (UniProt P08047); experiment: ATG_Sp1_CIS: Attagene CIS-FACTORIAL HepG2 Assay for human Specificity Protein 1 (Sp1) (AID 2282961); settings: HepG2 Sp1 cis-reporter transcription, actives raise or lower the signal
Chain of Transcription factor Sp1 (Homo sapiens) (P08047 whole entry, looked up): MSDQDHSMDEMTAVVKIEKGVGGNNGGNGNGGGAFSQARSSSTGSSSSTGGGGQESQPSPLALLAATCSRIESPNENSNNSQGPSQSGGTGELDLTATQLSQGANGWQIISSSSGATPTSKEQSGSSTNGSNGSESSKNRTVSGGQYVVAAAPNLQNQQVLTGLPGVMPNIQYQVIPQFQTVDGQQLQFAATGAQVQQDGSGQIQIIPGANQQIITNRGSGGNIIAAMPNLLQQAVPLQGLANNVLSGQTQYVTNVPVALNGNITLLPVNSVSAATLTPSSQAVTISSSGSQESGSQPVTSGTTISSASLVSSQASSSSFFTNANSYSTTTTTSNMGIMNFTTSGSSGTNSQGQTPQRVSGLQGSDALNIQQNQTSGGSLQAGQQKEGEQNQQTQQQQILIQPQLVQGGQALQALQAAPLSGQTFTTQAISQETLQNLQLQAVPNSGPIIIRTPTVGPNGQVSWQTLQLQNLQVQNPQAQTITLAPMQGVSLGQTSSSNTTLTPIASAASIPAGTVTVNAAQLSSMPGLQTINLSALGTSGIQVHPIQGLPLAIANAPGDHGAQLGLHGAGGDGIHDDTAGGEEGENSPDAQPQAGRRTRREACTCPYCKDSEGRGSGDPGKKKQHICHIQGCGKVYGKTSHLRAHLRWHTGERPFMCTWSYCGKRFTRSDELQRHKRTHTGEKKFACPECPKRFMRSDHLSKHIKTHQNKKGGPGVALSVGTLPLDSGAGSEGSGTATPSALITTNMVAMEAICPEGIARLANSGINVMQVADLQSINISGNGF
Method in brief: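 After transient transfection of HepG2 cells with cis-promoter reporter units and 24 h chemical treatment, reporter transcripts were quantified by RT-PCR and capillary electrophoresis fluorescence. Gain- and loss-of-signal fitted against DMSO.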

[11] = ATG_SREBP_CIS: Attagene CIS-FACTORIAL HepG2 Assay for human Sterol Regulatory Element Binding (SREBP) (AID 2282962); settings: HepG2 Attagene cis-factorial SREBP reporter, mRNA; actives raise or lower the signal
Method in brief: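 In this cis-format assay, HepG2 liver cells express reporters controlled by promoter elements responsive to native transcription factors. Exposure lasts 24 h; reporter mRNA fluorescence from capillary electrophoresis gives the signal, fitted bidirectionally against DMSO.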

[12] = target: Signal transducer and activator of transcription 3 (Homo sapiens) (UniProt P40763); experiment: ATG_STAT3_CIS: Attagene CIS-FACTORIAL HepG2 Assay for human Signal Transducer and Activator of Transcription 3 (STAT3) (AID 2282963); settings: HepG2, Attagene cis-factorial STAT3 reporter transcription; actives raise or lower the signal
Chain of Signal transducer and activator of transcription 3 (Homo sapiens) (P40763 whole entry, looked up, the tested form may be a part): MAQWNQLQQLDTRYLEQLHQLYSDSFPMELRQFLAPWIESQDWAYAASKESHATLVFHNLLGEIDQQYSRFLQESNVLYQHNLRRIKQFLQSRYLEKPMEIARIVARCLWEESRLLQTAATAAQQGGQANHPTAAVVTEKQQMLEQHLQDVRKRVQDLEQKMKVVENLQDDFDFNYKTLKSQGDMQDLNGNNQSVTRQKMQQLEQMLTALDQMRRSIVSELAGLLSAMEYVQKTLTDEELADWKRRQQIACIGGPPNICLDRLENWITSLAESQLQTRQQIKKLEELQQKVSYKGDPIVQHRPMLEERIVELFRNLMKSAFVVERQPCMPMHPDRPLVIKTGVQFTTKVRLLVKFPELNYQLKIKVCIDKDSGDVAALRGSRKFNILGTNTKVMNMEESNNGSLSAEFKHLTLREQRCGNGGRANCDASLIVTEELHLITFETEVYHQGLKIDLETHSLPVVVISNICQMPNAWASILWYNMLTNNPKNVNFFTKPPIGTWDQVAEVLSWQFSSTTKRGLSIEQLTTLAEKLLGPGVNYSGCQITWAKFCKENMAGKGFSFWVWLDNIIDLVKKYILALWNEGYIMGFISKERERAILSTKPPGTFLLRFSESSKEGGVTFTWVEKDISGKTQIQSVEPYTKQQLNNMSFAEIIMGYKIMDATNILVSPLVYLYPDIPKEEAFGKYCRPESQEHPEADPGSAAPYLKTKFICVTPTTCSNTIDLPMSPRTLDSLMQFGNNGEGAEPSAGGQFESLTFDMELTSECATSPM
Method in brief: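 Readout: fluorescent reporter mRNA fragments resolved by capillary electrophoresis. Setup: HepG2 transfected with MRTUs reporting endogenous transcription-factor activity, dosed 24 h. Gain or loss of signal fitted bidirectionally against DMSO control.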

[13] = ATG_TA_CIS: Attagene CIS-FACTORIAL HepG2 Assay for human TA Basal Promoter (AID 2282964); settings: HepG2 Attagene CIS-factorial TA basal promoter reporter; actives raise or lower the signal
Method in brief: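 HepG2 cells transiently transfected with multiple reporter units under cis promoter elements, reporting endogenous transcription factor activity; this endpoint tracks the TA basal promoter as background control. Reporter mRNA after 24 h dosing measured by RT-PCR/capillary electrophoresis; bidirectional fits versus DMSO.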

[14] = ATG_TCF_b_cat_CIS: Attagene CIS-FACTORIAL HepG2 Assay for human T-Cell-Factor with beta-catenin (TCF/b-cat) (AID 2282965); settings: HepG2 TCF/beta-catenin cis-reporter transcription, actives raise or lower the signal
Method in brief: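 HepG2 cells transiently transfected with cis-promoter-driven multiplexed reporter units; reporter mRNA measured 24 h after dosing by RT-PCR, FAM labelling, HpaI digestion and capillary electrophoresis. Bidirectional fitting relative to DMSO baseline.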

[15] = ATG_TAL_CIS: Attagene CIS-FACTORIAL HepG2 Assay for human TAL Basal Promoter (AID 2282966); settings: HepG2 Attagene cis-factorial TAL promoter reporter; actives raise or lower the signal;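 further: background control endpoint measuring basal TAL promoter reporter mRNA not a specific factor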
Method in brief: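 Background-control endpoint: basal TAL promoter reporter transcripts in transiently transfected HepG2, measured 24 h after dosing. Read-out by RT-PCR with fluorescent primer extension and capillary electrophoresis; gain or loss of signal fitted relative to DMSO.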

[16] = ATG_TGFb_CIS: Attagene CIS-FACTORIAL HepG2 Assay for human Transforming Growth Factor (TGF) (AID 2282967); settings: HepG2 Attagene CIS TGFb reporter, mRNA transcription; actives raise or lower the signal
Method in brief: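 HepG2 cells transiently transfected with cis-promoter-driven multiple reporter units measure endogenous TF activity; reporter mRNA quantified at 24 h by RT-PCR, FAM labeling, HpaI digestion and capillary electrophoresis. Bidirectional fit vs DMSO.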

[17] = target: Paired box protein Pax-6 (Homo sapiens) (UniProt P26367); experiment: ATG_Pax6_CIS: Attagene CIS-FACTORIAL HepG2 Assay for human Paired Box 6 (PAX6) (AID 2282956); settings: HepG2 CIS-FACTORIAL PAX6 reporter transcription, RNA readout; actives raise or lower the signal
Chain of Paired box protein Pax-6 (Homo sapiens) (P26367 whole entry, looked up): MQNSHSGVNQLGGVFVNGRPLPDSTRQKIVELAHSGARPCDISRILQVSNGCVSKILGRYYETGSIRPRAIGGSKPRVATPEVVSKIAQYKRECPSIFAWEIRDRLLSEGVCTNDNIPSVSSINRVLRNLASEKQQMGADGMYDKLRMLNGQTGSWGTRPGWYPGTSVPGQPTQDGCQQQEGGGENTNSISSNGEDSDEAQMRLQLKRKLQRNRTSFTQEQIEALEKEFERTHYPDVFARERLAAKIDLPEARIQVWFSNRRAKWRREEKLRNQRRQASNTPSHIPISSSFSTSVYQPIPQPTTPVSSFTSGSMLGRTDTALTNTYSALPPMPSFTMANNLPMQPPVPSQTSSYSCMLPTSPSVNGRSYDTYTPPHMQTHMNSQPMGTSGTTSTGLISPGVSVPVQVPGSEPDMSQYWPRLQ
Method in brief: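 DMSO-referenced bidirectional fits of reporter mRNA fluorescence; HepG2 with transient cis-promoter MRTUs, 24 h post-dose, RT-PCR plus capillary electrophoresis detection.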

[18] = ATG_PPRE_CIS: Attagene CIS-FACTORIAL HepG2 Assay for human Peroxisome Proliferator-activated Response Element (PPRE) (AID 2282958); settings: HepG2 PPRE cis-element reporter, Attagene transcription factor profiling; actives raise or lower the signal
Method in brief: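 After human HepG2 hepatoma cells were transiently transfected with cis-promoter reporter constructs, they were exposed to test chemicals for 24 hours. Reporter RNA was then reverse-transcribed, PCR-amplified, FAM-labeled, HpaI-digested and quantified by capillary electrophoresis.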

[19] = ATG_VDRE_CIS: Attagene CIS-FACTORIAL HepG2 Assay for human Vitamin D Receptor Element (VDRE) (AID 2282968); settings: HepG2 VDRE cis-reporter transcription, actives raise or lower the signal
Method in brief: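 Transient MRTU transfection of HepG2, 24 h compound exposure. Readout: reporter transcripts via RT-PCR and capillary electrophoresis, fluorescence. Bidirectional fit vs DMSO.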

[20] = target: Heat shock factor protein 1 (Homo sapiens) (UniProt Q00613); experiment: ATG_HSE_CIS: Attagene CIS-FACTORIAL HepG2 Assay for human Heat Shock Transcription Factor 1 (HSE) (AID 2282953); settings: HepG2 HSE cis-reporter, Attagene RNA transcription; actives raise or lower the signal
Chain of Heat shock factor protein 1 (Homo sapiens) (Q00613 whole entry, looked up): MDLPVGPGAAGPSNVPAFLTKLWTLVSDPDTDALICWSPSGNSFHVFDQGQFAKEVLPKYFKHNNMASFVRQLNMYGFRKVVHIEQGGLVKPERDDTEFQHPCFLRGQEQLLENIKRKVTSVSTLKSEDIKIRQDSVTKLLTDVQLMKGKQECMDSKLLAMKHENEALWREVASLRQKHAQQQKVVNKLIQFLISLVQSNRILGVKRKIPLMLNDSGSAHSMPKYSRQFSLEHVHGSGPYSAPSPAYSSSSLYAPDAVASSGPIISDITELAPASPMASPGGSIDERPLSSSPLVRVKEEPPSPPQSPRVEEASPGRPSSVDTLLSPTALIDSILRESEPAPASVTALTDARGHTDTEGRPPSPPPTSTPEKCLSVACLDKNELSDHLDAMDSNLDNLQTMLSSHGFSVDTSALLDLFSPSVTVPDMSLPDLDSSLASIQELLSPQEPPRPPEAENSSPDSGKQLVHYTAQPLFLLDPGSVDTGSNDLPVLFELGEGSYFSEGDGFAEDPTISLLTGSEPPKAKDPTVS
Method in brief: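 HepG2 cells transfected with cis-promoter reporter units sensing endogenous transcription factor activity; reporter mRNA quantified 24 h post-dose by RT-PCR and capillary electrophoresis of 6-FAM-labelled products. Bidirectional fitting against DMSO.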

Measured: AC50

CC(C)CP(=S)(S)CC(C)C
inactive: [1] | [2] | [3] | [4] | [5] | [6] | [8] | [9] | [10] | [11] | [12] | [13] | [14] | [15] | [16]
active: [7] 38.6 µM

CCOP(=S)(OCC)Oc1ccc(Cl)cc1Cl
inactive: [1] | [2] | [3] | [4] | [5] | [6] | [17] | [18] | [8] | [9] | [10] | [11] | [12] | [13] | [14] | [15]
active: [7] 3.82 µM | [19] 13.9 µM

CS(=O)(=O)c1ccc(C(=O)C2C(=O)CCCC2=O)c(Cl)c1COCC(F)(F)F
active: [7] 26.4 µM
inactive: [1] | [2] | [3] | [4] | [5] | [6] | [17] | [18] | [8] | [9] | [10] | [11] | [12] | [13] | [14] | [15] | [16] | [19]

Cc1cccc(C)c1NC(=O)CN1CCCC1=O
inactive: [1] | [2] | [3] | [4] | [5] | [17] | [18] | [8] | [9] | [10] | [11] | [12] | [13] | [15] | [16]
active: [7] 100 µM

CCC[N+](CCC)(CCC)CCC
inactive: [1] | [2] | [3] | [4] | [5] | [6] | [17] | [7] | [18] | [8] | [9] | [10] | [11] | [12] | [13] | [14] | [15] | [16]

O=c1nc(O)n(Cl)c(=O)n1Cl
inactive: [1] | [2] | [3] | [4] | [20] | [5] | [17] | [7] | [9] | [10] | [11] | [12] | [13] | [14] | [16]

CC(=O)CN(CC(C)=O)N=O
inactive: [1] | [2] | [3] | [4] | [5] | [17] | [18] | [8] | [9] | [10] | [11] | [12] | [13] | [14] | [15]

O=C(Cl)OCCOCCOC(=O)Cl
inactive: [1] | [2] | [3] | [4] | [5] | [6] | [17] | [7] | [8] | [9] | [10] | [11] | [12] | [13] | [14] | [15] | [16] | [19]

Source: PubChem BioAssay (EPA / NIEHS)
